PubChem BioAssay
The list shows a part of the results. Active and inactive are the calls of the source.

How the values were obtained:
[1] = target: Inward rectifier potassium channel 2 (Mus musculus) (UniProt P35561); assay: inhibition of Kir2.1 inward rectifier potassium flux – cell-based, FluxOR thallium flux, duplicate, confirmation (AID 2032); settings: Kir2.1-expressing cells, FluxOR thallium flux fluorescence, at 10 µM; hits give low values
[2] = parental HEK293 cell activity, no Kir2.1 – FluxOR thallium flux, duplicate, single concentration, counter-screen for Kir2.1 inhibitor project, confirmation (AID 2105;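 active means dye signal at least 3 control SD above or below untreated wells in both duplicates, raw fluorescence within 3, either direction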;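 on FluxOR signal as % of negative control (100 = no effect): percent is based on the flux ratio of peak minus minimum fluorescence over baseline F0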); settings: parental HEK293 cells, FluxOR thallium flux fluorescence, at 10 µM; 0% = unstimulated blank wells
[3] = parental CHO-K1 cell activation, no KCNQ2 – FluxOR thallium flux, duplicate, counter-screen for KCNQ2 potentiator project, confirmation (AID 2282;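 active means signal rise of at least 3 SD above the untreated control mean, in both duplicate wells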;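 further: counter screen of KCNQ2 potentiator hits so any rise reflects channel-independent effects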); settings: parental CHO-K1 cells, FluxOR thallium flux fluorescence; at 10 µM; hits give high values; zero = vehicle mean+3SD, 100% = vehicle-minus-blank window
[4] = target: Potassium voltage-gated channel subfamily KQT member 1 (Homo sapiens) (UniProt P51787); assay: KCNQ1 activation in stable CHO cells – cell-based, FluxOR thallium flux, selectivity assay for KCNQ2 potentiator project, confirmation (AID 2283;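 active means fluorescence ratio rise of at least 3 SD of vehicle wells above their mean, in both replicate wells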;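 further: 0% = vehicle mean plus 3 SD and 100% = vehicle minus unstimulated blank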); settings: FluxOR thallium flux fluorescence, at 10 µM, hits give high values, beyond 3SD, as % of vehicle-control signal
[5] = target: Potassium voltage-gated channel subfamily KQT member 2 (Rattus norvegicus) (UniProt O88943); assay: KCNQ2 potassium channel activity enhancers – cell-based, CHO, FluxOR thallium flux, duplicate, confirmation (AID 2287;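 active means fluorescence ratio rising 3 SD or more over the vehicle control mean in both replicates, plus primary screen hit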;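 further: peak minus minimum thallium fluorescence divided by baseline after K/Tl stimulus; 0% = vehicle mean plus 3 SD and 100% = vehicle minus unstimulated blank difference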); settings: CHO-KCNQ2 cells, FluxOR thallium flux fluorescence; at 10 µM; hits give high values
[6] = target: Inward rectifier potassium channel 2 (Mus musculus) (UniProt P35561); assay: PubChem AID 2345; settings: HEK293 Kir2.1, FluxOR thallium flux fluorescence; at 10 µM; hits give high values;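 further: 0% = vehicle mean plus 3 SD and 100% = vehicle minus no-stimulus blank window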
[7] = target: Potassium voltage-gated channel subfamily KQT member 2 (Rattus norvegicus) (UniProt O88943); assay: W236L mutant KCNQ2 current enhancers – cell-based, rat KCNQ2 W236L, CHO, automated patch clamp, mechanism study for KCNQ2 potentiator project (AID 2558;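 active means current increase at least 3 SD of the untreated controls above them in both duplicate recordings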); settings: at 25 µM
[8] = target: Voltage-gated inwardly rectifying potassium channel KCNH2 (Homo sapiens) (UniProt Q12809); assay: hERG block by Kir2.1 inhibitor candidates – cell-based, thallium flux, counter-screen for Kir2.1 inhibitor project (AID 2236; call rule not given here;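 further: host cells are CHO cells stably expressing hERG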); settings: hERG-expressing cells, at 10 µM; hits give high values
[9] = target: Potassium channel subfamily K member 9 (Homo sapiens) (UniProt Q9NPC2); assay: human KCNK9 potassium channel blockers – cell-based, selectivity assay for Kir2.1 inhibitor project (AID 2329; call rule not given here); settings: KCNK9-expressing cells, ion flux inhibition, at 10 µM; hits give high values
[10] = target: Inward rectifier potassium channel 2 (Mus musculus) (UniProt P35561); assay: Kir2.1 potassium current inhibition – cell-based, secondary, automated electrophysiology, Kir2.1 inhibitor project (AID 463252; call rule not given here); settings: Kir2.1 cells, automated patch-clamp current inhibition, at 25 µM; hits give high values
[11] = target: Short transient receptor potential channel 4 (Mus musculus) (UniProt Q9QUQ5); assay: DAMGO-gated TRPC4 membrane potential modulation – cell-based, second specificity screen, HEK293 TRPC4/mu-opioid, selectivity assay for TRPC6 inhibitor project, confirmation (AID 2776;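 active means compounds whose fluorescence signal differed from control wells by over 3 SD, either direction, in both duplicate plates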); settings: HEK293 TRPC4/MOR, membrane potential dye fluorescence, at 10 µM, channel activated by saturating DAMGO dose; hits give high values
[12] = test system: transient receptor potential cation channel C4 (TRPC4), mouse; assay: membrane potential change in TRPC4 cells – cell-based, HEK293 TRPC4/mu-opioid, membrane potential dye, selectivity assay for TRPC6 inhibitor project, confirmation (AID 2777;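 active means rise or fall in signal beyond 3 SD of buffer-only wells in both replicate plates, either sign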;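 further: integrated kinetic ratio of fluorescence range over baseline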); settings: membrane potential fluorescence, at 10 µM
[13] = parental HEK293 depolarization signal interference – cell-based, second counter screen, counter-screen for TRPC6 inhibitor project, confirmation (AID 2779;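 active means membrane potential signal moving either way by over 3 SD of the maximum-effect control, in both duplicate plates, meaning non-specific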); settings: parental HEK293 membrane potential dye fluorescence; at 10 µM; maximal acetylcholine challenge after compound addition
[14] = nonspecific voltage dye signal in HEK293 – cell-based, parental HEK293, counter-screen for TRPC6 inhibitor project, confirmation (AID 2780;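 active means membrane potential signal shifting up or down by more than 3 SD of buffer-only wells, on both duplicate plates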;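 further: plate controls were buffer EC0 wells for no effect and acetylcholine ECmax wells for full effect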); settings: parental HEK293 membrane potential dye fluorescence; at 10 µM
[15] = target: Short transient receptor potential channel 6 (Mus musculus) (UniProt Q61143); assay: blockers of TRPC6 cation channel activity – HEK293 cells, membrane potential dye, duplicate, confirmation (AID 488960;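 active means fluorescence ratio falls more than 5 SD below the full-stimulation control mean, in both duplicate runs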;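 further: integrated fluorescence ratio of peak minus minimum over baseline after agonist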); settings: ACh-evoked depolarization, at 10 µM; hits give high values
[16] = nonspecific flux increase, KCNQ1-free cells – parental CHO cells, counter-screen for KCNQ1 potentiator project (AID 493006;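 active means duplicate-averaged activation above buffer control mean plus 5 SD of those controls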;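 on activation: fluorescence ratio of max minus min over baseline after K+ and Tl+ depolarization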); settings: parental CHO-K1 cells, FluxOR thallium flux, at 10 µM; hits give high values
[17] = target: Potassium voltage-gated channel subfamily KQT member 1 (Homo sapiens) (UniProt P51787); assay: enhancement of KCNQ1 channel thallium flux – FluxOR thallium flux, CHO cells, duplicates, confirmation (AID 493007;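 active means potentiation averaged over duplicate wells exceeding buffer-only control mean by more than 3 SD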;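 on outcome: cells depolarized by a potassium plus thallium sulfate stimulus after compound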;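 on potentiation: 0% = buffer-only wells and 100% = R-L3 activator control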); settings: KCNQ1 cell line, FluxOR thallium flux fluorescence, at 10 µM; hits give high values, % of reference activator effect, buffer zero
[18] = target: Potassium voltage-gated channel subfamily KQT member 2 (Rattus norvegicus) (UniProt O88943); assay: KCNQ2 thallium flux enhancement – KCNQ2-CHO-K1 cells, selectivity assay for KCNQ1 potentiator project (AID 493009;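 active means mean duplicate potentiation above the buffer control mean plus 5 SD of buffer wells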;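 further: assay conditions were tuned for KCNQ1 rather than KCNQ2 modulators; signal is max minus min fluorescence divided by baseline after thallium stimulus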); settings: FluxOR thallium flux fluorescence, at 10 µM; hits give high values, scaled: buffer 0, activator control 100
[19] = target: Potassium voltage-gated channel subfamily KQT member 1 (Homo sapiens) (UniProt P51787); assay: KCNQ1 activators by electrophysiology – IonWorks patch clamp, KCNQ1-CHO cells, orthogonal assay for KCNQ1 potentiator project, confirmation (AID 493184;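 active means current rise at least 3 SD above the untreated control mean in each of two repeat wells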); settings: automated patch clamp current, at 10 µM; hits give high values

Chain of Potassium voltage-gated channel subfamily KQT member 1 (Homo sapiens) (P51787 whole entry, looked up): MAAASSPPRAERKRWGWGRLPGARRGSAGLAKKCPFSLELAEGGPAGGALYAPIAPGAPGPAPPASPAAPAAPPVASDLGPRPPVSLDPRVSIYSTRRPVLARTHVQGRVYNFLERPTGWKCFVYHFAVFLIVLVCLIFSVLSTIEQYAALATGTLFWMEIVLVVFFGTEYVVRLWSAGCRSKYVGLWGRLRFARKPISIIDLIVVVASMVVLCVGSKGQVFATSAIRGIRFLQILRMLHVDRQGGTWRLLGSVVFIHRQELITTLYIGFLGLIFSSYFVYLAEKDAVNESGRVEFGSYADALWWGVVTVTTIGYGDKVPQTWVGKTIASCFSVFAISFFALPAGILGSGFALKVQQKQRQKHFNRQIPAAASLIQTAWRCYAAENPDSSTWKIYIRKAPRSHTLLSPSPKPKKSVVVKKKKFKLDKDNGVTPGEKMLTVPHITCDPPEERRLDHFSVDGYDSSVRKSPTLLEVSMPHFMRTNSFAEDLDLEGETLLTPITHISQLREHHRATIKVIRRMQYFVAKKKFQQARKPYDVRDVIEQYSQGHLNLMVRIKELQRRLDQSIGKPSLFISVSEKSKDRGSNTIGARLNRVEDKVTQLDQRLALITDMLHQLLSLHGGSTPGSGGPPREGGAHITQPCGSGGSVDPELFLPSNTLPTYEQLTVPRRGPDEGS
Chain of Inward rectifier potassium channel 2 (Mus musculus) (P35561 whole entry, looked up): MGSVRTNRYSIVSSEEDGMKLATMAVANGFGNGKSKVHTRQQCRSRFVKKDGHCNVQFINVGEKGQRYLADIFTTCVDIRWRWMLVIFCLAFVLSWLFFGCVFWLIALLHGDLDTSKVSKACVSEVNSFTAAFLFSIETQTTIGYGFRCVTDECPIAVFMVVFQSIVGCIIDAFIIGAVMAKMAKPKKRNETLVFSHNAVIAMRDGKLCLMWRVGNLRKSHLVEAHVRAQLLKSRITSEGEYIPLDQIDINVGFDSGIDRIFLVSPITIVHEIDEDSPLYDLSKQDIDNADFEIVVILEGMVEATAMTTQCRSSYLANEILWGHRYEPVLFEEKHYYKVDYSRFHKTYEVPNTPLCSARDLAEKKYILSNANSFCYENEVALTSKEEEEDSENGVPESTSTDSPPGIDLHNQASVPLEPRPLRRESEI
Chain of Voltage-gated inwardly rectifying potassium channel KCNH2 (Homo sapiens) (Q12809 whole entry, looked up): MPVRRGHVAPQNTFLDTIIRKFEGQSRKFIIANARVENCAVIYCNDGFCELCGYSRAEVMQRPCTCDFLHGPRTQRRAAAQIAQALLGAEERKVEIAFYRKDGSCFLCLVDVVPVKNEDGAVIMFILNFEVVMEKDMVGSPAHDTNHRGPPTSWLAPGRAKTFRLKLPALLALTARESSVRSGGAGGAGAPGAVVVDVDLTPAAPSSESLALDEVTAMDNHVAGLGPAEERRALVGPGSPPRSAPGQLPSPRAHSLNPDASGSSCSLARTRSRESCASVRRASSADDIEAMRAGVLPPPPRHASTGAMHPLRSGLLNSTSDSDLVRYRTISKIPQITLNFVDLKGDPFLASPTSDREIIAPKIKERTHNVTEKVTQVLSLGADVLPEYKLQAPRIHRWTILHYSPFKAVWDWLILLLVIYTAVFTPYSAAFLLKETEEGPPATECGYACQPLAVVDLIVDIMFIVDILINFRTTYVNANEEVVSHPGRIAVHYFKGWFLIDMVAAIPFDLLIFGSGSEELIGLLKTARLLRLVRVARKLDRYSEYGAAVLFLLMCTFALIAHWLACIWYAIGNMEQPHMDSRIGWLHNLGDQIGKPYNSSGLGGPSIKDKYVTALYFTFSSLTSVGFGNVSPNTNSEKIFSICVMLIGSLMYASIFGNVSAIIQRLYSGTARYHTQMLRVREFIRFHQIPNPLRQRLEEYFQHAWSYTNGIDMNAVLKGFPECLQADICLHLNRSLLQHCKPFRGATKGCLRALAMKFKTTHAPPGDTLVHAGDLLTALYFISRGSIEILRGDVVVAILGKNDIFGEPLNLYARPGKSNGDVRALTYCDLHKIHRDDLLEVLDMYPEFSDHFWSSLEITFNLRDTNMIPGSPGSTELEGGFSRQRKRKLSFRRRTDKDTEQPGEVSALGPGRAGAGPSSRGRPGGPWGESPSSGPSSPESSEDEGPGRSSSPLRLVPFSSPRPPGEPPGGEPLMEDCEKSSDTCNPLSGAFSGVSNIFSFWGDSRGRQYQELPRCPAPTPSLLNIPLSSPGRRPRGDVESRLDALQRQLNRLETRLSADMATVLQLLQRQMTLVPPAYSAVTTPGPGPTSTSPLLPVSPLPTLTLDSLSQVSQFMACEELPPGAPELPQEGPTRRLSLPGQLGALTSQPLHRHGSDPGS
Chain of Short transient receptor potential channel 4 (Mus musculus) (Q9QUQ5 whole entry, looked up): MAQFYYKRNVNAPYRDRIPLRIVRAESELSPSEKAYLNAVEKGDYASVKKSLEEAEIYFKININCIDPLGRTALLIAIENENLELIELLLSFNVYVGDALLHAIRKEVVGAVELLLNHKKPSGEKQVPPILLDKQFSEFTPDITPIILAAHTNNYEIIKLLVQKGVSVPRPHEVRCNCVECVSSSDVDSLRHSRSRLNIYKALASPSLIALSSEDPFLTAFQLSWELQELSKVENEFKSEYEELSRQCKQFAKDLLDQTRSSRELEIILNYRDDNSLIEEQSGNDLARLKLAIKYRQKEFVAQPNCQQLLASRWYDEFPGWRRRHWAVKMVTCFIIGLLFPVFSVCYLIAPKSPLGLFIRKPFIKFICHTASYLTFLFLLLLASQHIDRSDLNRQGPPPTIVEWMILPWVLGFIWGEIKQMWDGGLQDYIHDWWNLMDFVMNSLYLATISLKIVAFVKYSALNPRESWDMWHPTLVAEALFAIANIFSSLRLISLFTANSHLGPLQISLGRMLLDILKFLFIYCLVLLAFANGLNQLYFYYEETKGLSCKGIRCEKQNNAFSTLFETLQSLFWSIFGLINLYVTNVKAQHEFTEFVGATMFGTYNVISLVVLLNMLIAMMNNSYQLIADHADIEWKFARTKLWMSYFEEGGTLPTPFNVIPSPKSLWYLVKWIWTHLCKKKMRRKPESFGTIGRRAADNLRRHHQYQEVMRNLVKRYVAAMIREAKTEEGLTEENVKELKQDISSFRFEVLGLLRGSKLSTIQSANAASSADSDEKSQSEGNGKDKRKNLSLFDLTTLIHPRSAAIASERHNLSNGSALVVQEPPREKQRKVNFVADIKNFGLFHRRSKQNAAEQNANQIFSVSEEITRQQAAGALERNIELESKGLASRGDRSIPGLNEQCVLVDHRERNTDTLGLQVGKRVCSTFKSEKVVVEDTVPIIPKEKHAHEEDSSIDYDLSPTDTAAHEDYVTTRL
Chain of Short transient receptor potential channel 6 (Mus musculus) (Q61143 whole entry, looked up): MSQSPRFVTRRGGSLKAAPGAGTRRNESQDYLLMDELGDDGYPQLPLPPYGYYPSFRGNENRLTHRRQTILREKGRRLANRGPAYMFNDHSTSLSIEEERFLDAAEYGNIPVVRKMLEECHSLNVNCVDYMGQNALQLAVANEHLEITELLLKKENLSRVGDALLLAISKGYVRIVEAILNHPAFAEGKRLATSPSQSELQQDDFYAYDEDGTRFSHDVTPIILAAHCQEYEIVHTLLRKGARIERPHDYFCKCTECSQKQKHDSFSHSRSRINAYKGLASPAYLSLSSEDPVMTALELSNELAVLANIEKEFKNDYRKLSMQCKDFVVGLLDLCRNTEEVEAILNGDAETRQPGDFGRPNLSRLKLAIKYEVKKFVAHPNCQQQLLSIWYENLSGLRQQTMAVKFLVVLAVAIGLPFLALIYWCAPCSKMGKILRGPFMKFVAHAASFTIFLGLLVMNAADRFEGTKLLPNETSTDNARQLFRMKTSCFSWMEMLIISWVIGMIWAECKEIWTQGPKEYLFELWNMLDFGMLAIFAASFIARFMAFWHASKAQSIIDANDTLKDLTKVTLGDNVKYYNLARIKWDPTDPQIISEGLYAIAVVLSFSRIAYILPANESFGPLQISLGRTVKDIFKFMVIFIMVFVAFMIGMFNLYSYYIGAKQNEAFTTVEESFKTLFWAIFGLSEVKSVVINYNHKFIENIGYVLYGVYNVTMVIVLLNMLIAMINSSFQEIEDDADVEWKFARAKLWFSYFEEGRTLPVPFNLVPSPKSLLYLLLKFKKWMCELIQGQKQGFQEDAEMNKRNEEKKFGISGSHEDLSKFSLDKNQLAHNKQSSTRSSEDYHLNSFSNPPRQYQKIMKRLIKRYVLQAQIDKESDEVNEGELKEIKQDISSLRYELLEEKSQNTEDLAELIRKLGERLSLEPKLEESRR

CC(NC(=O)Nc1ccccc1)c1ccccc1 (configuration not stated)
inactive: outcome [1] | outcome [2] | activity increase over 3SD of controls [3] -4.7% | activation over 3SD threshold [4] -0.5% | activity over 3SD threshold [6] -35.8% | outcome [7]
active: potentiation, less the hit threshold [5] 22.8%

CC1=NN(C(=O)c2ccc(Br)cc2)C(O)(c2ccccc2)C1 (configuration not stated)
inactive: outcome [1] | activity increase over 3SD of controls [3] -19% | activation over 3SD threshold [4] -5.7% | potentiation, less the hit threshold [5] -11.5% | activity over 3SD threshold [6] -31.6%
active: FluxOR signal as % of negative control (100 = no effect) [2] 73.5%

CN1CCN(CCCCOc2ccccc2-c2ccccc2)CC1
active: Tl flux remaining, % of negative control (hits give low values) [1] 48.5% | inhibition [10] 27.4%
inactive: outcome [2] | outcome [8] | outcome [9]

CCCCNC(=O)Nc1c(C)cc(SC#N)cc1C
inactive: outcome [1] | outcome [2] | activity over 3SD threshold [6] -33.2% | outcome [7]
active: activity increase over 3SD of controls [3] 5.5% | activation over 3SD threshold [4] 75.2% | potentiation, less the hit threshold [5] 19.5%

Cc1cc2cc3c(cc2nc1SCC(=O)Nc1c(C)cccc1C)CCC3
active: activity increase over 3SD of controls [3] 20.3% | activation over 3SD threshold [4] 6.2%
inactive: outcome [1] | outcome [2] | potentiation, less the hit threshold [5] -22.8% | activity over 3SD threshold [6] -19.1%

O=C(NC(Nc1nc2ccc([N+](=O)[O-])cc2s1)(C(F)(F)F)C(F)(F)F)c1ccccc1
inactive: outcome [1] | outcome [2] | outcome [13]
active: inhibition [11] 45% | activity change, negative = inhibition [12] 60.8% | membrane potential signal change [14] 36.6% | inhibition [15] 93.7%

CCn1c2ccccc2c2cc(NC(=O)CNC)ccc21
active: Tl flux remaining, % of negative control (hits give low values) [1] 44% | potentiation, less the hit threshold [5] 1.9%
inactive: outcome [2] | activity increase over 3SD of controls [3] -6.1% | activation over 3SD threshold [4] -12.2% | activity over 3SD threshold [6] -90% | outcome [7] | outcome [16] | outcome [17] | outcome [18] | outcome [19]

Cc1ccc(/C=N/NC(=O)c2cc3ccccc3cc2O)o1
inactive: outcome [1] | activation over 3SD threshold [4] -6.4% | activity over 3SD threshold [6] -20.1% | outcome [7] | outcome [19]
active: FluxOR signal as % of negative control (100 = no effect) [2] 414% | activity increase over 3SD of controls [3] 42.5% | potentiation, less the hit threshold [5] 69% | activation [16] 482% | potentiation [17] 140% | potentiation [18] 506%

Cc1cccc(NC(=O)c2nc(S(=O)(=O)Cc3ccccc3)ncc2Cl)c1
active: potentiation, less the hit threshold [5] 4%
inactive: outcome [1] | outcome [2] | activity increase over 3SD of controls [3] -15.5% | activation over 3SD threshold [4] -22.3% | activity over 3SD threshold [6] -36% | outcome [7]
